Laboratory results reported in PubChem BioAssay (EPA / NIEHS).
Results filed as inconclusive are left out. Activity calls are given as the source filed them. The calls were made as follows, unless noted: active = hit-call score of the fitted dose curve at least 0.9, where 1 is the maximum; inconclusive = response in the unintended direction; inactive = score below 0.9.

Experiments:
[1] = TOX21_p53_BLA_p2_viability: Viability Assessment in the Tox21 HCT-116 p53 Agonism Beta-lactamase Assay, Phase 2 (AID 2283591);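 also: actives lower the ATP signal meaning cytotoxicity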
Outline: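 HCT116 p53-bla cells, 4000/well, dosed after 5 h plating (217-fold dilution of DMSO stocks) and incubated 16 h at 37C. Viability taken as cellular ATP by CellTiter-Glo luminescence after 30 min RT; signal loss marks cytotoxicity.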

[2] = target: Cellular tumor antigen p53 (Homo sapiens) (UniProt P04637); assay: TOX21_p53_BLA_p2_ratio: Tox21 HCT-116 p53 Agonism Beta-lactamase Assay, Ratio, Phase 2 (AID 2283592)
Cellular tumor antigen p53 (Homo sapiens), sequence (P04637 whole entry, looked up): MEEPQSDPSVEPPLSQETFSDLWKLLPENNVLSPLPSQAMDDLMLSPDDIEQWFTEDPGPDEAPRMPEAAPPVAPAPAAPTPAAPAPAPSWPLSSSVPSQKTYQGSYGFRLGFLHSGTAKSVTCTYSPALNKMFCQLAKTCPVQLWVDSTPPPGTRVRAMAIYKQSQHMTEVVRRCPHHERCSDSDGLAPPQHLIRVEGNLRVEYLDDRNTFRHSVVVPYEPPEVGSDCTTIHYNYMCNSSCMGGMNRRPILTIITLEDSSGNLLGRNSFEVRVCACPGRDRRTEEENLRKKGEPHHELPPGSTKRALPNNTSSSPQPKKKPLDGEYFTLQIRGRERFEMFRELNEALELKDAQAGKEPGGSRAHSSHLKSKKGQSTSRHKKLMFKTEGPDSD
Outline: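 An inducible beta-lactamase reporter in HCT116 cells signals p53 pathway activation. After 16 h chemical exposure at 37C, cells load CCF4-AM substrate for 2 h at room temperature; activity is the cleaved/uncleaved emission ratio relative to DMSO.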

[3] = TOX21_p53_BLA_p3_viability: Viability Assessment in the Tox21 HCT-116 p53 Agonism Beta-lactamase Assay, Phase 3 (AID 2283593);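 also: cells exposed to compound for 16 h before reading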
Outline: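 HCT116 cells, 4000/well, dosed 5 h after plating by pin transfer (217-fold dilution from DMSO stock) and incubated 16 h at 37C, 5% CO2. Viability read as ATP luminescence with CellTiter-Glo after 30 min at room temperature.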

[4] = target: Cellular tumor antigen p53 (Homo sapiens) (UniProt P04637); assay: TOX21_p53_BLA_p3_ratio: Tox21 HCT-116 p53 Agonism Beta-lactamase Assay, Ratio, Phase 3 (AID 2283596)
Outline: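 HCT116 p53-bla cells (4000/well) given compound in DMSO (217-fold dilution) after 5 h, incubated 16 h at 37C. CCF4-AM substrate 2 h at room temperature; 460/530 nm emission ratio, gain fitted against DMSO.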

[5] = TOX21_p53_BLA_p4_viability: Viability Assessment in the Tox21 HCT-116 p53 Agonism Beta-lactamase Assay, Phase 4 (AID 2283597);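 also: hits lower the luminescence signal meaning cytotoxicity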
Outline: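 Compound exposure of HCT116 cells lasts 16 h at 37C, 5% CO2, with DMSO stocks diluted 217-fold. Cellular ATP is then quantified by CellTiter-Glo luminescence after 30 min at room temperature.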

[6] = target: Cellular tumor antigen p53 (Homo sapiens) (UniProt P04637); assay: TOX21_p53_BLA_p5_ratio: Tox21 HCT-116 p53 Agonism Beta-lactamase Assay, Ratio, Phase 5 (AID 2283599)
Outline: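 HCT-116 p53-bla cells (4000/well) plated 5 h, dosed with compound (217-fold DMSO dilution) for 16 h at 37 C; CCF4-AM substrate 2 h at room temperature. Activity is the 460/530 nm emission ratio (405 nm excitation), fitted in gain-of-signal direction versus DMSO.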

[7] = target: Cellular tumor antigen p53 (Homo sapiens) (UniProt P04637); assay: TOX21_p53_BLA_p4_ratio: Tox21 HCT-116 p53 Agonism Beta-lactamase Assay, Ratio, Phase 4 (AID 2283601)
Outline: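 HCT-116 p53 beta-lactamase reporter cells (4000/well) preincubated 5 h, then compound (217-fold dilution of DMSO stock) for 16 h at 37C. CCF4-AM substrate added 2 h at room temperature; 460/530 nm emission ratio fitted upward versus DMSO.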

[8] = CCTE_Harrill_HTTr_Viability_MCF7: CCTE's 6-hour Cell Viability Assessment for the High-Throughput Transcriptomics (HTTr) Platform, in MCF-7 cells cultured in DMEM + 10% fetal bovine serum, Harrill Lab (AID 2284010; active = hit-call score of the fitted dose curve at least 0.9, where 1 is the maximum; inactive = score below 0.9)
Outline: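 Viability measured through PI dye exclusion by high-content imaging at 6 h post-dosing.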

[9] = CCTE_Harrill_HTTr_Apoptosis_MCF7: CCTE's 6-hour Apoptosis Assessment for the High-Throughput Transcriptomics (HTTr) Platform, in MCF-7 cells cultured in DMEM + 10% fetal bovine serum, Harrill Lab (AID 2284011; active = hit-call score of the fitted dose curve at least 0.9, where 1 is the maximum; inactive = score below 0.9)
Outline: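 Cells are dosed with test chemicals at eight concentrations and imaged 6 hours later for caspase-3/7 activity using a green fluorogenic detection reagent. Activity is fitted in both directions against DMSO controls.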

[10] = CCTE_Harrill_HTTr_CellCount_MCF7: CCTE's Cell Proliferation Assessment for the High-Throughput Transcriptomics (HTTr) Platform, Harrill Lab (AID 2284012);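 also: count of Hoechst-stained nuclei per well by high-content imaging in MCF-7 cells; cells exposed to compound for six hours; intended direction is loss of nuclei count meaning fewer cells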
Outline: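 Nuclei counting (Hoechst, high content imaging) in MCF-7 after a 6 h treatment at eight concentrations. Activity fitted bidirectionally, DMSO as negative control.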

[11] = tested on: Brachyury (BRA) Protein Expression, Deisenroth Lab, TBXT (gene 6862); assay: CCTE_Deisenroth_DEVTOX-GLR_legacy_Bra: (Legacy) CCTE's DevTox GLR-Endo Assay Evaluation of Brachyury (BRA) Protein Expression, Deisenroth Lab (AID 2284329; active = hit-call score of the fitted dose curve at least 0.9, where 1 is the maximum; inactive = score below 0.9)
Outline: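 RUES2-GLR human pluripotent cells are differentiated for 48 h and receive two chemical exposures 24 h apart, at 10 concentrations from 1 nM to 200 uM. Cells are fixed, nuclei stained and imaged. Bra+ cells are those with mean Bra intensity over 5x BMAD above the pluripotent control median, expressed as a percentage of cell count, after subtracting the 0.2% DMSO control median.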

[12] = CCTE_Deisenroth_DEVTOX-GLR_legacy_CellCount: (Legacy) Viability Assessment in CCTE's DevTox GLR-Endo Assay, Deisenroth Lab (AID 2284331; active = hit-call score of the fitted dose curve at least 0.9, where 1 is the maximum; inactive = score below 0.9); details: actives raise or lower the signal
Outline: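 Human pluripotent RUES2-GLR cells differentiated 48 h with two 24-h-interval exposures, 10-point 1 nM–200 uM series, 0.2% DMSO. Fixed nuclei counted by high-content imaging (5 fields/well); bidirectional fit vs DMSO, n≥4.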

[13] = tested on: SRY-box transcription factor 2 (SOX2) Protein Expression, Deisenroth Lab, SOX2 (gene 6657); assay: CCTE_Deisenroth_DEVTOX-GLR_legacy_Sox2: (Legacy) CCTE's DevTox GLR-Endo Assay Evaluation of SRY-box transcription factor 2 (SOX2) Protein Expression, Deisenroth Lab (AID 2284346; active = hit-call score of the fitted dose curve at least 0.9, where 1 is the maximum; inactive = score below 0.9)
Outline: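 RUES2-GLR human pluripotent cells were differentiated for 48 h with two chemical doses 24 h apart, over 1 nM-200 uM. Sox2+ cells were those above 5x BMAD of the endoderm-control median; percent Sox2+ minus the 0.2% DMSO median was used, from n=4 replicates.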

[14] = tested on: SRY-box transcription factor 2 (SOX2) Protein Expression, Deisenroth Lab, SOX2 (gene 6657); assay: CCTE_Deisenroth_DEVTOX-GLR_Endo_SOX2: CCTE's DevTox GLR-Endo Assay Evaluation of SRY-box transcription factor 2 (SOX2) Protein Expression, Deisenroth Lab (AID 2284412)
Outline: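 RUES2-GLR human pluripotent cells were seeded 24 h, then differentiated 48 h with two chemical exposures 24 h apart. Cells were fixed, nuclei stained and imaged by high-content microscopy. Endpoint is %SOX2+ cells over cell count, minus 0.2% DMSO control; 10-point series 1 nM–200 uM.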

[15] = tested on: SRY-box transcription factor 17 (SOX17) Protein Expression, Deisenroth Lab, SOX17 (gene 64321); assay: CCTE_Deisenroth_DEVTOX-GLR_Endo_SOX17: CCTE's DevTox GLR-Endo Assay Evaluation of SRY-box transcription factor 17 (SOX17) Protein Expression, Deisenroth Lab (AID 2284413; active = hit-call score of the fitted dose curve at least 0.9, where 1 is the maximum; inactive = score below 0.9)
Outline: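 RUES2-GLR human pluripotent cells were differentiated toward endoderm for 48 h and received two compound doses 24 h apart (1 nM - 200 uM, 10 points). High-content imaging of fixed cells gave the percent SOX17+ cells per cell count, expressed as percent change versus 0.2% DMSO.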

[16] = tested on: Brachyury (BRA) Protein Expression, TBXT (gene 6862); assay: CCTE_Deisenroth_DEVTOX-GLR_Endo_BRA: CCTE's DevTox GLR-Endo Assay Evaluation of Brachyury (BRA) Protein Expression, Deisenroth Lab (AID 2284417; active = hit-call score of the fitted dose curve at least 0.9, where 1 is the maximum; inactive = score below 0.9)
Outline: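 RUES2-GLR pluripotent cells differentiated 48 h with two chemical exposures 24 h apart, 10-point range 1 nM - 200 uM. Percentage of BRA+ cells per total count by high-content imaging, minus 0.2% DMSO control.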

[17] = tested on: SRY-box transcription factor 17 (SOX17) Protein Expression, Deisenroth Lab, SOX17 (gene 64321); assay: CCTE_Deisenroth_DEVTOX-GLR_Pluri_SOX17: CCTE's DevTox GLR-Pluri Assay Evaluation of SRY-box transcription factor 17 (SOX17) Protein Expression, Deisenroth Lab (AID 2284427)
Outline: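 Seed cells 24 h; differentiate 48 h, dosing at 0 and 24 h (1 nM - 200 uM); fix, stain nuclei, image 5 fields per well; count SOX17+ cells over total cells and subtract 0.2% DMSO control.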

[18] = tested on: SRY-box transcription factor 2 (SOX2) Protein Expression, Deisenroth Lab, SOX2 (gene 6657); assay: CCTE_Deisenroth_DEVTOX-GLR_Pluri_SOX2: CCTE's DevTox GLR-Pluri Assay Evaluation of SRY-box transcription factor 2 (SOX2) Protein Expression, Deisenroth Lab (AID 2284428; active = hit-call score of the fitted dose curve at least 0.9, where 1 is the maximum; inactive = score below 0.9)
Outline: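 SOX2 expression frequency is scored in a human pluripotent reporter line, RUES2-GLR, exposed to chemicals twice over 48 h. Imaging-based SOX2+ cell percentage is normalized as change versus 0.2% DMSO.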

[19] = CCTE_Deisenroth_DEVTOX-GLR_Pluri_CellCount: Viability Assessment in CCTE's DevTox GLR-Pluri Assay Evaluation of Total Cell Counts, Deisenroth Lab (AID 2284430; active = hit-call score of the fitted dose curve at least 0.9, where 1 is the maximum; inactive = score below 0.9)
Outline: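 RUES2-GLR human pluripotent cells, seeded 24 h, then differentiated 48 h with two chemical exposures 24 h apart; 10-point series 1 nM - 200 uM. Fixed, nuclear-stained, imaged (5 fields/well); nuclei count as % change vs 0.2% DMSO.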

Measured: AC50

Cc1c(C(=O)NCCO)[n+](=O)c2ccccc2n1[O-]
inactive: [1] | [2] | [3] | [4] | [5] | [6] | [7]

OCC1CC2CC1C1CCC(CO)C21 (configuration not stated)
inactive: [1] | [2] | [3] | [4] | [5] | [6] | [7] | [8] | [9] | [10]

NNc1ccc(C(=O)O)cc1
inactive: [1] | [2] | [3] | [4] | [5] | [6] | [7]

CCCCCCCC(=O)CC[C@@H]1[C@@H](C/C=C\CCCC(=O)OC(C)C)[C@@H](O)C[C@H]1O
inactive: [4]
active: [1] 36.2 µM | [2] 43.7 µM | [3] 43.7 µM | [5] 23 µM | [6] 43 µM | [7] 43.6 µM

COc1cc2ncnc(Nc3ccc(F)c(Cl)c3)c2cc1OCCCN1CCOCC1
active: [5] 40.7 µM | [11] 8.42 µM | [12] 6.58 µM | [13] 5.86 µM | [14] 10.9 µM | [15] 5.78 µM | [16] 10.8 µM
not listed: [8] | [9] | [10]
inactive: all other assays above
